# Source: PubChem BioAssay (Tox21)
# Records with an inconclusive call do not appear. Activity calls are given as the source filed them. Calls follow the shape of the dose curve; as a rule, active = well fitted cell-killing curve with a large enough effect in the repeat runs; inconclusive = weak or mixed curves, or effect the other way; inactive = flat fitted curve, though single readings scatter.
# Assay: qHTS RealTime-Glo MT Cell Viability Assay in HEK293 cells - 8 hour (AID 1224887); also: nearly all actives have a fitted effect of over 50% in size; as to activity change, negative = cytotoxicity: top concentration of the series differs between compounds
# Conditions: RealTime-Glo luminescence; series mostly up to 76.8 µM; activity change, negative = cytotoxicity: at the top concentration
# Summary of the method: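 Kinetic, non-lysing viability readout. Seed HEK293 (600/well) with reagent, incubate 5 h at 37 C/5% CO2, pin 23 nL compound in DMSO, incubate at 37 C, read luminescence at 0, 8, 16, 24, 32, 40 h.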
# % is scaled to controls: 0 for no effect and ±100 for the full control effect; potency is read from the fitted curve at half-maximal effect.
Structure (SMILES),"activity change, negative = cytotoxicity",Potency
BrCCCCCCBr,-14.9% (inactive),–
Nc1cnn(-c2ccccc2)c(=O)c1Cl,16.8% (inactive),–
Fc1cc(Br)ccc1CBr,10.9% [at 35.3 µM] (inactive),–
Nc1cc2c3c(c1)C(c1ccccc1)=N[C@@H](NC(=O)c1cccnc1)C(=O)N3CC2,6.29% (inactive),–
O=[N+]([O-])c1cc(Cl)c(Cl)c(Cl)c1,-2.31% (inactive),–
CCCSC(=O)N(CCC)CCC,0.21% (inactive),–
Cc1cc(C)c(C(=O)P(=O)(C(=O)c2c(C)cc(C)cc2C)c2ccccc2)c(C)c1,0.498% (inactive),–
CC(Oc1ccc(Oc2ncc(C(F)(F)F)cc2Cl)cc1)C(=O)O (configuration not stated),0.878% (inactive),–
Cc1coc2c1CCC(C)C2 (configuration not stated),0.701% (inactive),–
CC(N)=S,8.38% (inactive),–
CCN(CC)CCOC(=O)C(C)(c1ccccc1)c1ccccc1,-7.76% [at 35.3 µM] (inactive),–
O=C1c2ccccc2C(=O)c2ccccc21,16.6% [at 15.8 µM] (inactive),–
CCCCC(=O)Cl,2.5% (inactive),–
CCC(=O)C(CCN(C)C)(c1ccccc1)c1ccccc1,4.06% [at 35.3 µM] (inactive),–
c1cc2c(c(N3CCNCC3)c1)OCCO2,-3.53% [at 35.3 µM] (inactive),–
CCCSC(=O)Cl,4.96% (inactive),–
N#CC(CCc1ccc(Cl)cc1)(Cn1cncn1)c1ccccc1 (configuration not stated),–,21.9 µM (active)
CCOC(=O)NC(=S)Nc1ccccc1NC(=S)NC(=O)OCC,-11.8% (inactive),–
ClC(Cl)Br,8.91% (inactive),–
C(CCOCC1CO1)COCC1CO1 (configuration not stated),0.292% (inactive),–
OC(c1ccccc1)(c1ccccc1)C1CCNCC1,2.11% [at 35.3 µM] (inactive),–
CCN(CC)C(=O)[C@@H]1C=C2c3cccc4[nH]cc(c34)C[C@H]2N(C)C1,-13.9% [at 200 µM] (inactive),–
NC(=S)C(N)=S,22.7% (inactive),–
CNC(=O)O/N=C(\C)SC,4.68% (inactive),–
N#CCBr,14.8% (inactive),–
CCCCCCI,-12.2% (inactive),–
CC(CC(C#N)(c1ccccc1)c1ccccc1)N(C)C (configuration not stated),-10.7% (inactive),–
